Cruzain inh Det: blocks cruzain activity in presence of Triton detergent | Potency, µM, for inactives: max response, negative = inhibition, usual class: inhibitors | purified cruzain, Z-FR-AMC fluorescence, 0.01% Triton | 200,000 tested, 0.43% active | AID 1478;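 note: plate controls were neutral wells for no effect and buffer without enzyme for full effect; nearly all actives have a fitted effect of over 40% in size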
Target sequence (P25779 123-467 limits assumed): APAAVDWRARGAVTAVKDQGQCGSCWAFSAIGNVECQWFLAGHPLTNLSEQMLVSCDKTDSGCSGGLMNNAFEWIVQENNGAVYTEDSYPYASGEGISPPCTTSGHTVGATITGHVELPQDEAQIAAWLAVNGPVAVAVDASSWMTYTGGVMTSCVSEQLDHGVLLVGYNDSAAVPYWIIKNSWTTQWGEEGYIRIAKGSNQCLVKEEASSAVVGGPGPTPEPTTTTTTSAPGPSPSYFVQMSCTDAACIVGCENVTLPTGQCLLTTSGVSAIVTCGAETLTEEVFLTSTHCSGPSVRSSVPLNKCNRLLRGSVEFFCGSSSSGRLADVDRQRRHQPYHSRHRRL
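Steps: dispense cruzain (1.5 nM final) in acetate buffer pH 5.5 with DTT and 0.01% Triton X-100; pin-transfer compounds; incubate 15 min RT; add Z-FR-AMC (2 uM final); read fluorescence every 30 s, using the 60 s intensity change.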
Cruzain inh noDet: inhibitors of Trypanosoma cruzi cruzain without detergent; P25779; purified cruzain, Z-FR-AMC fluorescence, no detergent; Potency, µM, inactives show max response, negative = inhibition, hits mostly inhibitors; 200,000 tested, 2.3% active;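 note: plate controls were enzyme without inhibitor for no effect and buffer without enzyme for full effect; nearly all actives have a fitted effect of over 40% in size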
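Detergent-free condition (0.00005% Triton X-100) in acetate buffer pH 5.5 with DTT. 1.5 nM enzyme and compound were pre-mixed 15 min, then 2 uM Z-FR-AMC substrate added; reaction progress from fluorescence change between first and third reads (60 s).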
Papain counter: blocks papain protease activity, flagging nonselective cruzain hits; shares compounds with Cruzain inh Det; purified papain, Z-FR-AMC fluorescence cleavage; Potency, µM, for the others: max response, negative = inhibition, usual class: inhibitors; 410 tested, 41% active; AID 2161;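 note: 0% = no-compound wells and -100% = no-enzyme wells; nearly all actives have a fitted effect of over 35% in size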
Target sequence (P00784 whole entry, looked up): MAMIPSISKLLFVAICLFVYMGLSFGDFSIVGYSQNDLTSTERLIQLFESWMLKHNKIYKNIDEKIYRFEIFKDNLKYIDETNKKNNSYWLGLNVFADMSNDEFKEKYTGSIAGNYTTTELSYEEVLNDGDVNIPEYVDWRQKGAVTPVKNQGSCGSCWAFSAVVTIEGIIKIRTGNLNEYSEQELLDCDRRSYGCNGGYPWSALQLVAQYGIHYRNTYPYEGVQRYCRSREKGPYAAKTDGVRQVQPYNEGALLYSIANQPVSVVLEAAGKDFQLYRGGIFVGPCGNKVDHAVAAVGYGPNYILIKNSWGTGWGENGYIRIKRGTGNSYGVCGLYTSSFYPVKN
* = called active by the depositor; ? = inconclusive; / = not tested or not shown. Sampled rows, rich in hits. Any-hit rate of the full collection: about 2.6%. Calls come from the whole dose curve; as a rule, active = well fitted curve in the direction sought with a large enough effect; inconclusive = small, poorly fitted or top-dose-only effect, or another doubt; inactive = no such curve, though single readings can be large; an effect the other way counts as inactive or inconclusive. Potency is the fitted concentration of half-maximal effect.

SMILES | Cruzain inh Det | Cruzain inh noDet | Papain counter
COc1ccccc1N1CCN(C(=O)CN(c2ccccc2OC)S(=O)(=O)c2ccccc2)CC1 | 3% | ? | 8%
O=C(NCCc1nc2ccccc2n1CCOc1ccccc1)C1CCCCC1 | / | / | -19%
CCCn1c2ccc(F)cc2c2nnc(SCCN3CCCCC3)nc21 | 2µM* | 2µM* | 13µM*
CCn1cnc2c(Nc3cc(F)cc(F)c3)nc(C#N)nc21 | / | / | 0.3µM*
O=C1OC(c2ccccc2)=N/C1=C\N1CCCCC1 | -7% | -7% | /
COc1ccc(CNC(=O)CCCn2nc(C)c3sc4ccccc4c3c2=O)cc1OC | -5% | -22% | /
Cc1no[n+]([O-])c1COc1ccc(/C=C(\C#N)C(N)=O)cc1 | -6% | 5% | /
Cc1cccc(C)c1OCCn1c(CCNC(=O)C2CCCCC2)nc2ccccc21 | 3.5µM* | 5% | -26%
CCc1ccc(S(=O)(=O)c2nnn(-c3ccc(F)cc3)c2N)cc1 | -6% | -28% | /
COc1ccc(-c2noc(-c3ccc(N4CCOCC4)c([N+](=O)[O-])c3)n2)cc1OC | -4% | 12% | /
Cn1nc(-c2ccc(Cl)cc2)nc2c(=O)n(C)c(=O)nc1-2 | 1.6µM* | 1.6µM* | -20%
CC(C)CCSc1nc2c(c(=O)n(C)c(=O)n2C)n1Cc1ccccc1Cl | -1% | 18% | /
C(=N\Nc1nc(-c2ccccc2)cs1)/c1cccnc1 | -8% | -8% | /
Cc1cccc(C)c1OCC(=O)N/N=C/c1ccncc1 | 2% | 11% | /
CCC(CC)C(=O)Nc1nc(-c2ccc3c(c2)CCN3C(=O)C2CC2)c(C)s1 | -7% | -2% | /
COc1ccc(/C=N/NC(=O)c2ccc(Br)cc2)cc1Cn1cc(Cl)cn1 | -5% | ? | -58%
Cc1cnc(Nc2nc3ccccc3o2)nc1C(=O)Nc1cccc(C(F)(F)F)c1 | -2% | -6% | /
CCN(Cc1ccccc1)C(=O)Cn1c(=O)n(-c2ccc(Cl)cc2)c(=O)c2c(C)c(C)sc21 | 0% | 7% | /
CN(C)c1ccc(CNC(=O)Cn2c(=O)oc3cc(S(=O)(=O)N4CCCCCC4)ccc32)cc1 | -7% | 6% | /
CCOc1ccccc1CNc1ccc2cc(S(=O)(=O)N3CCC(C)CC3)ccc2n1 | -4% | -6% | /
CCc1nn(CC(=O)N2CCCCC2)c(=O)c2cc3sc(C)cc3n12 | 0% | -9% | /
CCN(C(=O)CSc1nnc(-c2cc(OC)c(OC)c(OC)c2)o1)c1ccccc1 | -20% | -2% | /
CC1CCCCN1C(=O)CSc1n[nH]c(-c2ccccc2)n1 (configuration not stated) | 3% | -5% | /
COc1ccc(CNc2nc3c(-c4ccccc4)nnn3c3ccccc23)cc1 | -1% | 5% | /
COc1ccc(N2CCN(S(=O)(=O)c3cccc(C(F)(F)F)c3)CC2)cc1 | 2% | -2% | /
SMILES | Cruzain inh Det | Cruzain inh noDet | Papain counter
O=C(CNC(=O)C1CCCCC1)OCC(=O)c1cccc(Cl)c1 | / | / | 14µM*
COCc1cc(C)nc2sc3c(c12)NC(c1ccc(O)cc1)N(c1ccc(C)cc1)C3=O (configuration not stated) | -12% | 13% | /
CC1=Nc2cc(C(=O)NCc3ccco3)ccc2Sc2ccc(C)cc21 | -10% | -8% | /
N[C@H](C(=O)O)[C@H](N)C(=O)O | -5% | -6% | /
COc1ccc(CN(C(=O)c2ccc(OCC(C)C)cc2)C2CCS(=O)(=O)C2)cc1 (configuration not stated) | -5% | ? | /
COc1ccc(-c2cc(-c3ccccc3)c(C#N)c(SCC(=O)Nc3ncc(C)s3)n2)cc1 | -3% | ? | /
O=C(N[C@@H](Cc1ccccc1)C(=O)CCl)OCc1ccccc1 | 0.16µM* | 0.32µM* | 5µM*
CCN(CC)c1ccc(NC(=O)c2cc(S(=O)(=O)N3CCc4ccccc43)cn2C)c(C)c1 | -3% | -4% | /
O=C(Nc1ccccc1)N1CCCC2(CCN(C(=O)c3ccco3)CC2)C1 | 5% | 9% | /
CCC(C)NC(=O)Cn1c(=O)n(CCCCCC(=O)NCc2ccccc2Cl)c(=O)c2sccc21 (configuration not stated) | 9% | 11% | /
COC1C=CO[C@@]2(C)Oc3c(C)c(O)c4c(O)c(c5c(nc6cc(C)ccn65)c4c3C2=O)NC(=O)/C(C)=C\C=CC(C)C(O)[C@@H](C)C(O)C(C)[C@@H](OC(C)=O)C1C (some centres not stated) | -5% | 24% | /
Cc1ccc2[nH]c(=O)c(CN(CCCO)Cc3nnnn3Cc3ccccc3)cc2c1 | / | / | -5%
COc1ccc(C)cc1Nc1nc2c(S(=O)(=O)c3cccc(Cl)c3)nnn2c2ccsc12 | 0% | 8% | /
O=C(NC1CCCc2ccccc21)c1cccc(S(=O)(=O)N2CCN(c3ccccc3)CC2)c1 (configuration not stated) | -2% | ? | /
Cc1cccc2cc(COC(=O)C3CCCCC3)c(=O)[nH]c12 | 2% | -6% | /
Cc1ccc(S(=O)(=O)Nc2cccc3cccnc23)cc1 | 0% | 13% | /
COc1ccc2[nH]c(=O)c(CN(Cc3nnnn3Cc3ccco3)C3CCCCC3)cc2c1 | 7.1µM* | 7.9µM* | -42%
CCc1ccc2occ(CC(=O)Nc3c(C(=O)c4ccccc4)oc4ccccc34)c2c1 | -1% | -16% | /
Cc1ccc(SCC(=O)Nc2ccc(N3CCN(C)CC3)c(F)c2)cc1 | -1% | -1% | /
O=C(COc1ccc2ccccc2c1)NNC(=O)Cc1ccccc1 | -4% | -2% | /
CCc1cccc(NC(=O)C2CCCN2S(=O)(=O)c2ccc3nc(-c4ccccc4)[nH]c3c2)c1 (configuration not stated) | -5% | 3% | /
Cc1cc(O)c2c(C)c(CC(=O)NCc3ccccc3Cl)c(=O)oc2c1 | -9% | -21% | /
COc1ccc(NC(=O)N2CC[C@@]3(CCCN(C(=O)c4cnccn4)C3)C2)cc1 | 1% | 6% | /
Cc1cc(C)cc(OCCCn2c(CCNC(=O)C3CCCCC3)nc3ccccc32)c1 | 2µM* | 3% | 25µM*
COc1ccc(/C=N/NC(=O)CCn2c3ccccc3c3ccccc32)cc1OC | -8% | ? | /
SMILES | Cruzain inh Det | Cruzain inh noDet | Papain counter
O=C(NCCc1nc2ccccc2n1CCOc1ccc(Cl)cc1)C1CCCCC1 | 1.3µM* | 0% | 8.9µM*
CCCn1c(-c2ccc(F)cc2)nc2c(NCCCCN3CCCC3)nc(C)nc21 | -3% | -1% | /
CC(=O)Nc1ccc(Nc2nc3ccc(C)cc3n3nnnc23)cc1 | -5% | 17% | /
Cn1cnc(S(=O)(=O)N2CCCC(C(=O)NCc3ccc(Cl)cc3)C2)c1 (configuration not stated) | 1% | 4% | /
C=Cn1ccnc1P(=S)(c1ccc2c(c1)c1ccccc1n2CC)c1nccn1C=C | -4% | ? | 6%
O=C(CNC(=O)C1CCCCC1)OCC(=O)c1ccc(F)cc1 | / | / | 16µM*
Cc1c(CC(=O)NCCc2ccccc2F)c(=O)oc2c(C)c3occ(C(C)(C)C)c3cc12 | -2% | 2% | /
O=S1(=O)N=C(Nc2ccc(N3CCOCC3)cc2)c2ccccc21 | -4% | -19% | /
COc1cccc(NC(=O)/C(C#N)=C/c2ccc(-c3ccc(C)cc3)o2)c1 | -6% | ? | /
CCc1ccc2[nH]c(=O)c(CN(Cc3ccco3)Cc3nnnn3Cc3ccco3)cc2c1 | / | / | -19%
CCOC(=O)c1sc(NC(=O)CSc2nc(-c3ccco3)cc(C(F)(F)F)n2)c(C(=O)OC)c1C | 1% | -9% | /
CCC(C(=O)NC1CCCCC1)n1c(SCc2ccc(F)cc2)nc2ccncc21 (configuration not stated) | 13µM* | 0% | -15%

Compound activity deposited in PubChem BioAssay by National Center for Advancing Translational Sciences (NCATS).
